Data taken from PubChem BioAssay AID1159580 (chemical genetic matrix, 2015).
Several values for one entry are separate records, joined by “and”; a condition that tells them apart may be missing. Equal values may be shown once. About 2,000 (36%) of roughly 5,500 compounds were called active. Inconclusive results (about 18%) are left out. Cut-off read from the data, not from the text of the source: active = normalized growth mostly below about 0.91 (no sharp cut-off); inconclusive = no clear call, values can overlap the other calls; inactive = mostly above about 0.92. Some of the results follow.

Assay: chemical genetic growth profiling, strain panel (AID 1159580);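 note: tested at 20 µM; growth read once vehicle control cultures reached saturation at 30 °C; 1 = growth at the plate median or of vehicle wells; lower values mean less growth of the strain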
Conditions: S. cerevisiae deletion strains, growth OD

Measured: normalized growth

CN1CCC(OC(c2ccccc2)c2ccccc2)CC1
inactive: locus YAL013W, strain DEP1, hits give low values 0.98 | locus YAL021C, strain ccr4, hits give low values 0.974 | locus YAL026C, strain drs2, hits give low values 0.972 | locus YAL030W, strain snc1, hits give low values 0.987 | locus YBL061C, strain skt5, hits give low values 1 | locus YBR009C, strain hhf1, hits give low values 0.983 | locus YBR021W, strain FUR4, hits give low values 0.985 | locus YBR023C, strain chs3, hits give low values 1.02 | locus YBR171W, strain sec66, hits give low values 0.99 | locus YBR229C, strain ROT2, hits give low values 0.977 | locus YBR231C, strain swc5, hits give low values 0.976 | locus YBR279W, strain paf1, hits give low values 1.01 | locus YCL011C, strain gbp2, hits give low values 0.998 | locus YCL016C, strain dcc1, hits give low values 1.04 | locus YCL029C, strain bik1, hits give low values 0.995 | locus YCL061C, strain MRC1, hits give low values 1 | locus YCL069W, strain vba3, hits give low values 0.973 | locus YCR088W, strain abp1, hits give low values 0.989 | locus YDL005C, strain med2, hits give low values 0.975 | locus YDL035C, strain GPR1, hits give low values 1.03 | locus YDL040C, strain nat1, hits give low values 0.975 | locus YDL074C, strain BRE1, hits give low values 0.976 | locus YDL101C, strain DUN1, hits give low values 0.973 | locus YDL134C, strain PPH21, hits give low values 1.02 | locus YDL185W, strain tfp1, hits give low values 0.984 | locus YDL192W, strain arf1, hits give low values 0.983 | locus YDR001C, strain nth1, hits give low values 0.984 | locus YDR069C, strain doa4, hits give low values 0.977 | locus YDR101C, strain arx1, hits give low values 0.987 | locus YDR137W, strain rgp1, hits give low values 1.03 | locus YDR159W, strain sac3, hits give low values 0.969 | locus YDR162C, strain NBP2, hits give low values 1.01 | locus YDR195W, strain ref2 0.973 | locus YDR297W, strain sur2, hits give low values 0.988 | locus YDR318W, strain mcm21, hits give low values 0.978 | locus YDR334W, strain swr1, hits give low values 0.982 | locus YDR335W, strain msn5, hits give low values 0.996 | locus YDR388W, hits give low values 0.992 | locus YDR392W, strain spt3, hits give low values 0.935 | locus YDR502C, strain sam2, hits give low values 1.01 | locus YEL003W, strain gim4, hits give low values 0.956 | locus YEL037C, strain rad23, hits give low values 0.97 | locus YEL061C, strain CIN8 (second series), hits give low values 0.965 | locus YEL061C, strain CIN8, hits give low values 0.995 | locus YER015W, strain faa2, hits give low values 0.99 | locus YER016W, strain bim1, hits give low values 0.977 | locus YER110C, hits give low values 0.972 | locus YER111C, strain swi4, hits give low values 0.984 | locus YER155C, strain BEM2 (second series), hits give low values 0.977 | locus YER155C, strain BEM2, hits give low values 0.988 | locus YER167W, strain BCK2, hits give low values 0.99 | locus YFR010W, strain ubp6, hits give low values 0.963 | locus YGL078C, strain dbp3, hits give low values 0.985 | locus YGL086W, strain mad1, hits give low values 0.987 | locus YGL167C, strain pmr1, hits give low values 1 | locus YGL173C, strain kem1, hits give low values 0.994 | locus YGL227W, strain vid30, hits give low values 0.983 | locus YGL240W, strain doc1, hits give low values 0.982 | locus YGL248W, strain PDE1, hits give low values 0.964 | locus YGL253W, strain hxk2, hits give low values 0.987 | locus YGR078C, strain PAC10, hits give low values 0.985 | locus YGR135W, strain pre9, hits give low values 0.951 | locus YGR252W, strain gcn5, hits give low values 0.925 | locus YHR013C, strain ard1, hits give low values 0.994 | locus YHR027C, strain rpn1, hits give low values 0.993 | locus YHR030C, strain SLT2, hits give low values 0.998 and 0.996 | locus YHR079C, strain IRE1 (second series), hits give low values 0.991 | locus YHR079C, strain IRE1, hits give low values 1.02 | locus YHR094C, strain hxt1, hits give low values 0.998 | locus YHR129C, strain ARP1, hits give low values 0.99 | locus YHR142W, strain chs7, hits give low values 1.01 | locus YHR200W, strain rpn10, hits give low values 0.987 | locus YIL066C, strain RNR3, hits give low values 1.01 | locus YIL073C, strain SPO22, hits give low values 1.01 | locus YIL125W, strain kgd1, hits give low values 0.994 | locus YIR030C, strain dcg1, hits give low values 0.984 | locus YJL092W, strain hpr5, hits give low values 0.98 | locus YJL095W, strain BCK1 (second series), hits give low values 0.988 | locus YJL095W, strain BCK1, hits give low values 0.961 and 1 | locus YJL115W, strain asf1, hits give low values 0.98 | locus YJL129C, strain trk1, hits give low values 0.984 | locus YJL134W, strain LCB3, hits give low values 0.984 | locus YJL154C, strain vps35, hits give low values 0.978 | locus YJL164C, strain tpk1, hits give low values 0.987 | locus YJL166W, strain qcr8, hits give low values 1.01 | locus YJL168C, strain set2, hits give low values 0.988 | locus YJL187C, strain SWE1 (second series), hits give low values 0.972 | locus YJL187C, strain SWE1, hits give low values 0.983 | locus YJR043C, strain POL32, hits give low values 1.03 | locus YJR066W, strain TOR1, hits give low values 0.973 | locus YKL009W, strain mrt4, hits give low values 0.974 | locus YKL068W, hits give low values 0.983 | locus YKL085W, strain MDH1 (second series), hits give low values 1 | locus YKL085W, strain MDH1, hits give low values 1 | locus YKL160W, strain elf1, hits give low values 1.03 | locus YKR001C, strain vps1, hits give low values 0.996 | locus YKR026C, strain gcn3, hits give low values 0.989 | locus YKR091W, strain srl3, hits give low values 0.991 | locus YLL001W, strain dnm1, hits give low values 1.01 | locus YLL026W, hits give low values 0.991 | locus YLL041C, strain sdh2, hits give low values 0.985 | locus YLR027C, strain aat2, hits give low values 0.995 | locus YLR039C, strain RIC1, hits give low values 1.15 | locus YLR058C, strain SHM2, hits give low values 0.992 | locus YLR102C, strain apc9, hits give low values 0.999 | locus YLR113W, strain HOG1, hits give low values 1.01 | locus YLR221C, strain rsa3, hits give low values 1.04 | locus YLR258W, strain gsy2, hits give low values 1.01 | locus YLR262C, strain YPT6 (second series), hits give low values 1.03 | locus YLR262C, strain YPT6, hits give low values 1.09 | locus YLR268W, strain sec22, hits give low values 0.992 | locus YLR320W, strain mms22, hits give low values 1.05 | locus YLR330W, strain CHS5, hits give low values 0.987 | locus YLR342W, strain FKS1 (second series), hits give low values 1.01 | locus YLR342W, strain FKS1, hits give low values 0.989 | locus YLR357W, strain rsc2, hits give low values 0.96 | locus YLR370C, strain arc18, hits give low values 1.01 | locus YLR371W, strain rom2, hits give low values 1 | locus YLR384C, strain iki3, hits give low values 0.994 | locus YLR418C, strain cdc73, hits give low values 0.956 | locus YML016C, strain PPZ1, hits give low values 0.983 | locus YML032C, strain rad52, hits give low values 1.02 | locus YML120C, strain ndi1, hits give low values 1.01 | locus YML124C, strain tub3, hits give low values 1.02 | locus YMR058W, strain fet3, hits give low values 0.978 | locus YMR078C, strain ctf18, hits give low values 0.98 | locus YMR125W, strain sto1, hits give low values 0.961 | locus YMR129W, hits give low values 0.977 | locus YMR205C, strain PFK2, hits give low values 1.03 | locus YMR223W, strain ubp8, hits give low values 0.968 | locus YMR231W, strain pep5, hits give low values 0.996 | locus YMR263W, strain SAP30, hits give low values 0.971 | locus YMR307W, strain GAS1, hits give low values 1.14 | locus YNL067W, strain RPL9B, hits give low values 0.974 | locus YNL071W, strain lat1, hits give low values 0.983 | locus YNL183C, strain NPR1, hits give low values 0.964 | locus YNL209W, strain ssb2, hits give low values 0.988 | locus YNL233W, strain BNI4, hits give low values 0.975 | locus YNL248C, strain rpa49, hits give low values 0.98 | locus YNL250W, strain rad50, hits give low values 0.969 | locus YNL271C, strain bni1, hits give low values 0.984 | locus YNL298W, strain CLA4, hits give low values 0.985 | locus YNL307C, strain MCK1, hits give low values 0.992 | locus YNL322C, strain KRE1 (second series), hits give low values 1.01 | locus YNL322C, strain KRE1, hits give low values 1.01 | locus YNR049C, strain mso1, hits give low values 0.989 | locus YNR052C, strain pop2, hits give low values 0.984 | locus YOL006C, strain TOP1, hits give low values 0.946 | locus YOL012C, strain htz1 0.957 | locus YOL147C, strain pex11, hits give low values 0.986 | locus YOR001W, strain rrp6, hits give low values 0.937 | locus YOR061W, strain CKA2, hits give low values 1 | locus YOR069W, strain VPS5, hits give low values 0.992 | locus YOR070C, strain gyp1, hits give low values 0.998 | locus YOR080W, strain dia2, hits give low values 1 | locus YOR083W, strain WHI5, hits give low values 1.04 | locus YOR106W, strain vam3, hits give low values 1.03 | locus YOR136W, strain idh2, hits give low values 0.983 | locus YOR144C, strain elg1, hits give low values 0.983 | locus YOR184W, strain ser1, hits give low values 1.01 | locus YOR231W, strain MKK1, hits give low values 1.01 | locus YOR265W, strain rbl2, hits give low values 1.01 | locus YOR270C, strain vph1, hits give low values 0.999 | locus YOR290C, strain snf2, hits give low values 0.93 | locus YOR316C, strain cot1, hits give low values 0.985 | locus YPL051W, strain arl3, hits give low values 1.02 | locus YPL055C, strain LGE1, hits give low values 0.994 | locus YPL078C, strain atp4, hits give low values 1.02 | locus YPL106C, strain sse1, hits give low values 0.985 | locus YPL240C, strain hsp82, hits give low values 1.01 | locus YPL241C, strain CIN2, hits give low values 0.991 | locus YPL256C, strain CLN2, hits give low values 1.02 | locus YPR119W, strain clb2, hits give low values 0.986 | locus YPR141C, strain kar3, hits give low values 0.965 | locus YPR163C, strain tif3, hits give low values 0.987 | locus YPR167C, strain met16, hits give low values 0.99 | strain wtn01, hits give low values 0.974
